Assays:
[1] = molecular target: Platelet-derived growth factor receptor beta (Homo sapiens) (UniProt P09619); conditions: at 1 µM;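 note: each value is a mean percent inhibition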
[2] = molecular target: Tyrosine-protein kinase FRK (Homo sapiens) (UniProt P42685); conditions: at 0.1 µM
[3] = molecular target: Tyrosine-protein kinase FRK (Homo sapiens) (UniProt P42685); conditions: at 1 µM
[4] = molecular target: Protein-tyrosine kinase 2-beta (Homo sapiens) (UniProt Q14289); conditions: at 0.1 µM
[5] = molecular target: Protein-tyrosine kinase 2-beta (Homo sapiens) (UniProt Q14289); conditions: at 1 µM
[6] = molecular target: Proto-oncogene tyrosine-protein kinase receptor Ret (Homo sapiens) (UniProt P07949); conditions: at 0.1 µM
Sequence of Proto-oncogene tyrosine-protein kinase receptor Ret (Homo sapiens) (P07949 whole entry): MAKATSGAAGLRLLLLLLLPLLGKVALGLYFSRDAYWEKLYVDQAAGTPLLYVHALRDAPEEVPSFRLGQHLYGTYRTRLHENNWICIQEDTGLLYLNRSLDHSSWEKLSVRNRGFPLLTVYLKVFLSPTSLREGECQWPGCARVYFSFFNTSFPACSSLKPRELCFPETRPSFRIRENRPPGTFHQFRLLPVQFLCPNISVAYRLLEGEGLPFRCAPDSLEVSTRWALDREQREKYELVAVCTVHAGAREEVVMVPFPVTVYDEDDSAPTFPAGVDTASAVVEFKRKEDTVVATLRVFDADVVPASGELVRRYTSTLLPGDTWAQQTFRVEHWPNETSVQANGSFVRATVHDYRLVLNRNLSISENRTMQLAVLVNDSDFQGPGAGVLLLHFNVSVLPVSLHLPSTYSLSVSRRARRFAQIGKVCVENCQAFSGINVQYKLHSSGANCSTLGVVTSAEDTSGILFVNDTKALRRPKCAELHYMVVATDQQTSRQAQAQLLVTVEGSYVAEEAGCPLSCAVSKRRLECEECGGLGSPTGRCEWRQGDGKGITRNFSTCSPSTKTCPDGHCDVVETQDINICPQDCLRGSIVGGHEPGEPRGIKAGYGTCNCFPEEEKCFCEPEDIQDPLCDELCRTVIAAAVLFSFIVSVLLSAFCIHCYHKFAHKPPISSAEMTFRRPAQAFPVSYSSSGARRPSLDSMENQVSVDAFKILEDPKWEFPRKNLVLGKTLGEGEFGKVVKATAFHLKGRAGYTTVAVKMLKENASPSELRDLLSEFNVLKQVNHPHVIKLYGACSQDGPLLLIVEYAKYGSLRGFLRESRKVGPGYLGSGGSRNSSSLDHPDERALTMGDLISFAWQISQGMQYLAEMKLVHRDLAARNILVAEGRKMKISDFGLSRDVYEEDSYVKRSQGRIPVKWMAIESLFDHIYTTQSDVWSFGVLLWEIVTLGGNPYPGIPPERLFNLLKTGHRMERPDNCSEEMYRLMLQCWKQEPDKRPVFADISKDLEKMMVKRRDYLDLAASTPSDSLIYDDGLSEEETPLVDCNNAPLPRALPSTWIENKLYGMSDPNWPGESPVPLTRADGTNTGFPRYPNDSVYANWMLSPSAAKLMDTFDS

[7] = molecular target: Proto-oncogene tyrosine-protein kinase receptor Ret (Homo sapiens) (UniProt P07949); conditions: at 1 µM
[8] = tested on: Proto-oncogene tyrosine-protein kinase receptor Ret (Homo sapiens), P07949 [V804L]; conditions: at 0.1 µM
Sequence of Proto-oncogene tyrosine-protein kinase receptor Ret (Homo sapiens), P07949 [V804L] (P07949 whole entry V804L): as the sequence (P07949 whole entry) above, with V804L counted along it

[9] = tested on: Proto-oncogene tyrosine-protein kinase receptor Ret (Homo sapiens), P07949 [V804L]; conditions: at 1 µM
[10] = tested on: Proto-oncogene tyrosine-protein kinase receptor Ret (Homo sapiens), P07949 [Y791F]; conditions: at 0.1 µM
Sequence of Proto-oncogene tyrosine-protein kinase receptor Ret (Homo sapiens), P07949 [Y791F] (P07949 whole entry Y791F): as the sequence (P07949 whole entry) above, with Y791F counted along it

[11] = tested on: Proto-oncogene tyrosine-protein kinase receptor Ret (Homo sapiens), P07949 [Y791F]; conditions: at 1 µM
[12] = molecular target: Macrophage-stimulating protein receptor (Homo sapiens) (UniProt Q04912); conditions: at 0.1 µM
Sequence of Macrophage-stimulating protein receptor (Homo sapiens) (Q04912 25-304 limits assumed): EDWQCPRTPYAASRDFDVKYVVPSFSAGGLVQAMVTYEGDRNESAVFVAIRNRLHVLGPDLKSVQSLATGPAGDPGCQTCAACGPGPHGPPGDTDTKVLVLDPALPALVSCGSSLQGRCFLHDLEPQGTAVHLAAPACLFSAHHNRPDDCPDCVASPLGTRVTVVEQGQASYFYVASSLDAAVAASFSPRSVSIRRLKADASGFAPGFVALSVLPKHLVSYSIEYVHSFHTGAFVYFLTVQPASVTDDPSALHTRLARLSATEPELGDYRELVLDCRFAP
Sequence of Macrophage-stimulating protein receptor (Homo sapiens) (Q04912 310-1400 limits assumed): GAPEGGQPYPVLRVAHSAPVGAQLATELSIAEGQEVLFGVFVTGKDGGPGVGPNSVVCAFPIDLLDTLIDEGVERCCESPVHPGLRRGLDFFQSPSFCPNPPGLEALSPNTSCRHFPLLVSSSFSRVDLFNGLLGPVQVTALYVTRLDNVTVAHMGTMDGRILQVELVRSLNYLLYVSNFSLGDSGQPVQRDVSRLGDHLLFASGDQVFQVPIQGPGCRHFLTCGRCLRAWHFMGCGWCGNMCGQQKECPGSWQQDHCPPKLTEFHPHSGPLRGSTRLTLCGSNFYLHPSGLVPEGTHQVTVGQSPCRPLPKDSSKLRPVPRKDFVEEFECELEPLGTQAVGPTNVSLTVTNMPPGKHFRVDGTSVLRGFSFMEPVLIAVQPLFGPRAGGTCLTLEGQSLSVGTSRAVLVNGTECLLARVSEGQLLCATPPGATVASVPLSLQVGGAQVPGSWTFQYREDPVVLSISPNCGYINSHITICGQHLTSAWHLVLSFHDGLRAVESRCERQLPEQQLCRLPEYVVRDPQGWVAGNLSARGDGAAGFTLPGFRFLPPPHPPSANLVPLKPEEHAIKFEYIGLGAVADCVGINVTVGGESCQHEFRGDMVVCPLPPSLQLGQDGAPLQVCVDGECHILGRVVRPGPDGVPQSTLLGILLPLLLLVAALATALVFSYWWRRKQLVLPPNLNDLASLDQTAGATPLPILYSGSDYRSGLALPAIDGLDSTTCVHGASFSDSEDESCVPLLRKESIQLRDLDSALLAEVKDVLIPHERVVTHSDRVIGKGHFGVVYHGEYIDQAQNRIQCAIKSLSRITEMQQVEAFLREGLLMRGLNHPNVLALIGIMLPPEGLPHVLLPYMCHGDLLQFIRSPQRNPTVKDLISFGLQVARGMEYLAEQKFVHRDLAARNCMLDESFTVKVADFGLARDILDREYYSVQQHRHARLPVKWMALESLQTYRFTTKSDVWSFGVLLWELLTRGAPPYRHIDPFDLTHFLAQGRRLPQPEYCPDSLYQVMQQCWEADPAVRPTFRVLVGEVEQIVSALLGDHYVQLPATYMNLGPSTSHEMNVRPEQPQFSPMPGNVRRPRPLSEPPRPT

[13] = molecular target: Macrophage-stimulating protein receptor (Homo sapiens) (UniProt Q04912); conditions: at 1 µM
[14] = molecular target: Proto-oncogene tyrosine-protein kinase ROS (Homo sapiens) (UniProt P08922); conditions: at 0.1 µM
[15] = molecular target: Proto-oncogene tyrosine-protein kinase ROS (Homo sapiens) (UniProt P08922); conditions: at 1 µM
[16] = molecular target: Proto-oncogene tyrosine-protein kinase Src (Homo sapiens) (UniProt P12931); conditions: at 0.1 µM
[17] = molecular target: Proto-oncogene tyrosine-protein kinase Src (Homo sapiens) (UniProt P12931); conditions: at 1 µM
[18] = molecular target: Tyrosine-protein kinase Srms (Homo sapiens) (UniProt Q9H3Y6); conditions: at 0.1 µM
[19] = molecular target: Tyrosine-protein kinase Srms (Homo sapiens) (UniProt Q9H3Y6); conditions: at 1 µM
[20] = molecular target: Tyrosine-protein kinase SYK (Homo sapiens) (UniProt P43405); conditions: at 0.1 µM;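 note: reported percentages are mean inhibition values for SYK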

Sequence of Protein-tyrosine kinase 2-beta (Homo sapiens) (Q14289 whole entry, looked up): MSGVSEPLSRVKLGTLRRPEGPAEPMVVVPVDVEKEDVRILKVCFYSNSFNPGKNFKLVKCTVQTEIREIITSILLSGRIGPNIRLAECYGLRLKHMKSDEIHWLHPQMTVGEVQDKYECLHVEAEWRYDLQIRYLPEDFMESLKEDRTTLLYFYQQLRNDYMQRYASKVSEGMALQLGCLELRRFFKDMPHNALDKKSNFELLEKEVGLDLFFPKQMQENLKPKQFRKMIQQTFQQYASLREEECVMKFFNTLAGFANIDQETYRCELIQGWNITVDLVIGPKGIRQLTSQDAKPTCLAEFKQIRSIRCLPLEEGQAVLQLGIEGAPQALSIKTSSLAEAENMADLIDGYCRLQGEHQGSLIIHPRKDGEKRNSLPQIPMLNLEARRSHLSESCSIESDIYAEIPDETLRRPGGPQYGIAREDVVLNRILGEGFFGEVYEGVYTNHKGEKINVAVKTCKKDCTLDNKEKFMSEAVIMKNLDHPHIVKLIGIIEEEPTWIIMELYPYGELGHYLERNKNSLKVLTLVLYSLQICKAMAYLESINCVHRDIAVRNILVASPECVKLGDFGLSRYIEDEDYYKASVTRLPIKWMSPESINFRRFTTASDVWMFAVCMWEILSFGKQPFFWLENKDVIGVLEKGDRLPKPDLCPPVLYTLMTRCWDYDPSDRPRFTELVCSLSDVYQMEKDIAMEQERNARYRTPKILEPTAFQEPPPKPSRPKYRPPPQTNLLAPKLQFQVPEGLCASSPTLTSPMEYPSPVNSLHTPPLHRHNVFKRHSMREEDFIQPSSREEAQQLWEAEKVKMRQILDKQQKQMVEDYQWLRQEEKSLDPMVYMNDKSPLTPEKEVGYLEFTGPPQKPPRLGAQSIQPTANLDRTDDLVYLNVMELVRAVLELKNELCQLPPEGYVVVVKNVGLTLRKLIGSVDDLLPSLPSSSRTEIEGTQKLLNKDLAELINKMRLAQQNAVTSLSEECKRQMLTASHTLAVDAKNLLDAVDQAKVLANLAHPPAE
Sequence of Platelet-derived growth factor receptor beta (Homo sapiens) (P09619 whole entry): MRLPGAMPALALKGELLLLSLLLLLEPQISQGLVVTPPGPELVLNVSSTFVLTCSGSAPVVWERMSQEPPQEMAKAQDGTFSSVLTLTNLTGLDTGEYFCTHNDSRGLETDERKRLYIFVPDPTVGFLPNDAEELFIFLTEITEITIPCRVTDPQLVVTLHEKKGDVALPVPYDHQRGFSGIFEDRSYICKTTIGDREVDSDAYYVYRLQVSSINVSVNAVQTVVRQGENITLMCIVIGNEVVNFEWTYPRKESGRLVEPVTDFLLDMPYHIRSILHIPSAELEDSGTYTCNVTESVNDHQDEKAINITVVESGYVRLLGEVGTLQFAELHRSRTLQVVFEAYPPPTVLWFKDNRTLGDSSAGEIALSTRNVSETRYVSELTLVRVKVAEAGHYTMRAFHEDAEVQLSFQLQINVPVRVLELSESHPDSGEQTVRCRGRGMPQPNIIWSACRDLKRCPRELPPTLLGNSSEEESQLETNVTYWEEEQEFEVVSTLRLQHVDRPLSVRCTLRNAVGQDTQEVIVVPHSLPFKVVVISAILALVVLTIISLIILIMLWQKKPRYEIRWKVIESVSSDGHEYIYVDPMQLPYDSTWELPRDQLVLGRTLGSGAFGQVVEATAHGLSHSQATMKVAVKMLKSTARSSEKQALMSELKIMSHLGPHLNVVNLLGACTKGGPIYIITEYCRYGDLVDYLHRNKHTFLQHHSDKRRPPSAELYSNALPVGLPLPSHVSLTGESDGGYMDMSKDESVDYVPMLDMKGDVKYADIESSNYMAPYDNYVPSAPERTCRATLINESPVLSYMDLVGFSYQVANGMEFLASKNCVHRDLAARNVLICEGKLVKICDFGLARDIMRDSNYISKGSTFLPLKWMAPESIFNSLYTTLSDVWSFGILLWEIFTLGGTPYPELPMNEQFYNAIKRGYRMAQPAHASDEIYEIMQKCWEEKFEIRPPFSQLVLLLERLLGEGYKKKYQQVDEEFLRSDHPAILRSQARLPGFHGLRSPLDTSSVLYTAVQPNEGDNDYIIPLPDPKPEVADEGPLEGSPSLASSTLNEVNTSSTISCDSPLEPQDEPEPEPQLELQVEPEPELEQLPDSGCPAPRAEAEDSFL

Row | Compound | inhibition [1] [%] | inhibition [2] [%] | inhibition [3] [%] | inhibition [4] [%] | inhibition [5] [%] | inhibition [6] [%] | inhibition [7] [%] | inhibition [8] [%] | inhibition [9] [%] | inhibition [10] [%] | inhibition [11] [%] | inhibition [12] [%] | inhibition [13] [%] | inhibition [14] [%] | inhibition [15] [%] | inhibition [16] [%] | inhibition [17] [%] | inhibition [18] [%] | inhibition [19] [%] | inhibition [20] [%]
1 | C[C@@H](Oc1cc(-n2cnc3ccc(OC4CCN(C)CC4)cc32)sc1C(N)=O)c1ccccc1Cl | 70.8 | 3.35 | 3.66 | 4.13 | 11.7 | 3.19 | 16.5 | 2.32 | 15.8 | 6.79 | 22 | 0.07 | 9.84 | 8.31 | 15.5 | 10.3 | 18.7 | -0.74 | -2.64 | -0.76
2 | Fc1ccc(-c2c(-c3ccncc3)nc3n2CCS3)cc1 | 5.75 | 1.6 | 2.05 | 10.7 | 4.18 | 1.13 | 7.86 | 3.1 | 6.64 | 3.14 | 7.69 | 7.82 | 5.85 | 2.1 | 8.26 | -3.16 | 9.68 |  | 0.79 | 0.99
3 | Cc1ccc(C(=O)NC2CCC2)cc1-c1ccc(C(=O)NCC2CC2)cc1 | 4.37 | 1.45 | 0.56 | 4.2 | 4.27 | 7.54 | 8.34 | 4.17 | -0.01 | 2.44 | 2.67 | 5.75 | 4.87 | 3.25 | 2.72 | 1.78 | 4.45 | -2.12 | -0.59 | -0.95
4 | CCc1nccc2c1nc(-c1nonc1N)n2CC | 14 | 0.24 | -0.39 | 3.87 | 0.03 | 0.76 | 9.96 | 4.16 | 1.71 | 3.64 | 13.1 | -3.47 | 4.96 | 3.74 | 5.33 | -0.62 | 10.1 | -1.58 | -3.49 | -1.01
5 | O=C(Nc1n[nH]c2cc(-c3ccccc3)ccc12)C1CC1 | 13.3 | 2.92 | 2.17 | 11.3 | 7.93 | 4.67 | 5.93 | 1.54 | 0.17 | 4.42 | 10.6 | 3.18 | 5.31 | 6.26 | 7.64 | 0.33 | 10.7 | -0.84 | 3.11 | -3.33
6 | NC(=O)c1cc(-c2ccncc2)cc(-c2ccccc2)c1N | 26 | 3.05 | 7.89 | 10.8 | 13.4 | 6.99 | 27 | 2.8 | 6.36 | 6.34 | 42.3 | 4.63 | 2.14 | 5.79 | 14.7 | 10.4 | 59.8 | 0.18 | 5.81 | -0.73
7 | C/C(Nc1ccc(S(N)(=O)=O)cc1)=C1/C(=O)Nc2ccccc21 | 43.1 | 1.09 | 0.76 | -1.67 | 17.8 | 6.38 | 35.9 | 13 | 53.9 | 5.97 | 40.3 | 5.82 | 4 | 3.08 | 8.7 | -2.31 | 0.81 | 1.16 | 4.16 | -1.12
8 | COc1cc2ncn(-c3cc(OCc4cccs4)c(C(N)=O)s3)c2cc1OC | 72.5 | 1.41 | 1.32 | 3.08 | 6.94 | 11.9 | 43.5 | 7.23 | 24.7 | 15 | 54.5 | 5.86 | 7.33 | 7.93 | 30.5 | 3.31 | 17.6 | 2.39 | 7.35 | 0.21
9 | COc1ccc2ncn(-c3cc(O[C@H](C)c4ccccc4Cl)c(C(N)=O)s3)c2c1 | 18.7 | 3.26 | 4.73 | 6.17 | 9.58 |  | 9.64 | 2.37 | 7.27 | 5.2 | 8.71 | 2.64 | 3.04 | 6.54 | 10.9 | 6.13 | 5.73 | -3.68 | -2.35 | -1.79
10 | Cc1ccc(C(=O)NC(C)C)cc1-c1ccc(C(=O)NCC2CC2)cc1 | 2.4 | 0.01 | -0.89 | -7.76 |  | 2.09 | 0.64 | -0.26 | -0.17 | -0.71 | -0.37 | -4.49 | 0.06 | -1.39 | 0.55 | -4.72 | -6.71 | -2.42 | 2.24 | -0.72
11 | c1ccc(Oc2ccc(Nc3ncc(-c4ccccc4)o3)cc2)cc1 | 10.3 | -0.25 | 1.21 | 6.6 | 8.05 | 5.96 | 3.49 | 4.18 | 6.54 | 5.06 | 6.74 | 4.82 | 2.2 | 4.48 | 5.71 | -4.51 | 3.93 | 0.57 | 1.29 | -7.24
12 | CS(=O)(=O)CCNCc1ccc(-c2ccc3ncnc(Nc4ccc(OCc5ccccc5)c(Br)c4)c3c2)o1 | 7.34 | 2.64 | 3.25 | 3.86 | 10.1 | 7.14 | 4.94 | 2.03 | 4.43 | 9.28 | 15.1 | 4.89 | 6.32 | 4.46 | 10.1 | 6.71 | 6.55 | -0.64 | 2.32 | -1.09
13 | O=C1Nc2ccc(I)cc2C1=Cc1cc(Br)c(O)c(Br)c1 | 2.27 | 2.55 | 4.15 | 5.41 | 3.05 | 5.98 | 7.84 | 1.81 | 12 | 6.36 | 5.79 | 8.18 | 13.2 | 6.23 | 8.1 | 8.18 | 14.2 | 2.19 | 27.2 | 1.97
14 | Fc1ccc(-c2nc3n(c2-c2ccncc2)CCS3)cc1 | 8.35 | 1.92 | 3.19 | 9.18 | 6.63 | 4.05 | 8.81 | 9.59 | 12.6 | 5.15 | 9.79 | -2.87 | 6.64 | 7.49 | 6.54 | 3.03 | 8.62 | -2.19 | -4.01 | -6.2
15 | CN(c1ccc(NC(=O)Nc2c(Cl)cccc2Cl)cc1)c1ccnc(Nc2cccc(CS(C)(=O)=O)c2)n1 | 77.7 | 3.86 | 14.5 | 55.1 | 29.7 | 23.8 | 48.6 | 13.2 | 41 | 24.4 | 64.8 | 68.8 | 82.1 | 14.8 | 33.5 | 40.7 | 65.4 | 2.98 | 3.99 | 2.77
16 | CCC(=O)Nc1ccc(C)c(-c2ccc(C(=O)NCC3CC3)cc2)c1 | 0.71 | 2.5 | 2.55 | 11.8 | 6.44 | 7.45 | 6.85 | 1.64 | 2.22 | 4.76 | 6.48 | 9.18 | 7.8 |  | 3.11 | 6.28 | 6.57 | -0.92 | -1.83 | 3.61
17 | COc1cc2ncn(-c3cc(OCc4ccccc4C(F)(F)F)c(C(C)=O)s3)c2cc1OC | 21.5 | 0.97 | 2.94 |  |  | 4.62 | 5.58 | 5.33 | 9.72 | 7.72 | 12.8 | 2.88 | 20 | 0.39 | 7.62 | 6.86 | 6.06 | -2.02 | 0.82 | 0.3
18 | N#Cc1ccc(Oc2nccc(-c3c(-c4ccc(F)cc4)ncn3C3CCNCC3)n2)cc1 | 5.37 | 2.75 | 4.03 | 6.64 | 13.4 | 6.33 | 4.32 | 3.48 | 4.02 | 6.66 | 9.04 | 5.63 | 4.9 | 5 | 7.93 | 7.01 | 6.12 | -3.21 | -3.22 | -0.77
19 | CCc1cccc(CC)c1/C=C/c1cncc(C(=O)NC)c1 | 9.24 | 0.72 | 2.05 | 4.52 | 5.62 | 6.73 | 7.18 |  | 3.16 | 5.49 | 2.43 | -0.25 | 6 | 2.24 | 4.93 | 2.97 | 10.2 | 0.35 | -0.17 | -3.77
20 | O=C(Nc1n[nH]c2nc(-c3ccc(O)cc3)c(Br)cc12)C1CC1 | 41.3 | 14.7 | 2.41 | 9.91 | 18.5 | 11.8 | 28.1 | 5.98 | 21 | 12.1 | 36.3 | 2.95 | 6.19 | 5.89 | 11.1 | -2.92 | 20.3 | 2.23 | 17 | -6.1
21 | FC(F)(F)c1cccc(Nc2nccc(-c3cnn4nc(-c5ccccc5)ccc34)n2)c1 | 37.1 | 1.24 | 0.8 | -1 | 7.77 | 0.18 | 2.88 | 3.76 | 4.5 | 3.91 | 9 | 3.97 | 1.8 | 0.97 | 9.02 | 5.04 | 8.31 | -0.79 | -0.77 | -0.05
22 | Clc1ccc(CNc2nccc(-c3cnn4ncccc34)n2)cc1 | 13.8 | 0.01 | 1.32 | -4.51 | 2.8 | 0.88 | 5.75 | -0.76 | 5.56 | -0.42 | 20.4 | -1.7 | 6.29 | 0.86 | 6.59 | 0.82 | 6.25 | 0.35 | -1.1 | 2.92
